# Screening data: PubChem, National Center for Advancing Translational Sciences (NCATS)
# In the library only some 1.2% were active in any assay of this set; here they are far more common.
# CCT chaperon mod – modulators of cytosolic chaperonin (CCT/TRiC) activity. purified chaperonin ATPase assay, HTRF ADP detection, 30 min. activity change, % (concentration not given with the values), hits read low. 360,000 tested, 0.3% active. AID 651819; in the data active = activity change below about -30%; also: % is scaled to controls: 0 for no effect and ±100 for the full control effect
#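 First, chaperonin was dispensed at 40 nM or 20 nM final depending on batch activity. Next, compounds were pinned at 76 uM and ATP added at 10 uM. After 30 min at 37 °C, ADP detection reagents ran 30 min at ambient temperature.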
# gsp agonist – gsp mutant agonism. gsp mutant cells, cAMP HTRF, 30 min. Potency, µM (highest dose often 76.9 µM), for inactives: top-dose activation (cAMP increase), hits mostly activators. 340,000 tested, 0.13% active. AID 624287; active = well fitted activation curve with a large enough effect; inconclusive = small, poorly fitted or top-dose-only effect, or another doubt; inactive = no such curve, though single readings can be large or run the other way; cell line not stated here;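 also: phosphodiesterase inhibitor Ro 20-1724 added with compounds to block cAMP breakdown; potency is read from the fitted curve at half-maximal effect; nearly all actives have a fitted effect of over 60% in size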
#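 Cells stably selected in G418 were plated at 2000/well, grown 16-24 hr, then given compounds in DMSO with the PDE inhibitor […] (300 uM solution added) for 30 min at 37C; cAMP was read by HTRF.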
# gsp antag – antagonists of gsp mutant (McCune-Albright syndrome). gsp-mutant cells, cAMP HTRF, 30 min. Potency, µM (highest dose often 76.9 µM), for inactives: top-dose activity change, negative = inhibition, actives largely listed as inhibitors. 340,000 tested, 0.4% active. AID 624288; calls by dose curve; cell line not stated here;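 also: intracellular cAMP measured with PDE inhibitor Ro 20-1724 present during compound exposure; potency is read from the fitted curve at half-maximal effect; % is scaled to controls: 0 for no effect and ±100 for the full control effect; nearly all actives have a fitted effect of over 65% in size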
#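 Measurement of cellular cAMP by homogeneous time-resolved fluorescence following a 30 min compound exposure at 37C. The PDE inhibitor […] was present throughout; the assay buffer was DPBS with 0.05% BSA and 0.005% Tween 20.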
# RXFP1 antag – antagonists of human relaxin receptor RXFP1; HEK293-RXFP1, relaxin-stimulated cAMP HTRF, 30 min; hits give low values; activity change, negative = inhibition, % at 57.5 µM; 350,000 tested, 0.59% active; AID 1259400;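 active = activity change of -60% or lower, but not beyond a set lower limit; inconclusive = change between -60% and -40%, or beyond the set limit; inactive = change above -40%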; also: % is scaled to controls: 0 for no effect and ±100 for the full control effect
# Target sequence (Q9HBX9 whole entry, looked up): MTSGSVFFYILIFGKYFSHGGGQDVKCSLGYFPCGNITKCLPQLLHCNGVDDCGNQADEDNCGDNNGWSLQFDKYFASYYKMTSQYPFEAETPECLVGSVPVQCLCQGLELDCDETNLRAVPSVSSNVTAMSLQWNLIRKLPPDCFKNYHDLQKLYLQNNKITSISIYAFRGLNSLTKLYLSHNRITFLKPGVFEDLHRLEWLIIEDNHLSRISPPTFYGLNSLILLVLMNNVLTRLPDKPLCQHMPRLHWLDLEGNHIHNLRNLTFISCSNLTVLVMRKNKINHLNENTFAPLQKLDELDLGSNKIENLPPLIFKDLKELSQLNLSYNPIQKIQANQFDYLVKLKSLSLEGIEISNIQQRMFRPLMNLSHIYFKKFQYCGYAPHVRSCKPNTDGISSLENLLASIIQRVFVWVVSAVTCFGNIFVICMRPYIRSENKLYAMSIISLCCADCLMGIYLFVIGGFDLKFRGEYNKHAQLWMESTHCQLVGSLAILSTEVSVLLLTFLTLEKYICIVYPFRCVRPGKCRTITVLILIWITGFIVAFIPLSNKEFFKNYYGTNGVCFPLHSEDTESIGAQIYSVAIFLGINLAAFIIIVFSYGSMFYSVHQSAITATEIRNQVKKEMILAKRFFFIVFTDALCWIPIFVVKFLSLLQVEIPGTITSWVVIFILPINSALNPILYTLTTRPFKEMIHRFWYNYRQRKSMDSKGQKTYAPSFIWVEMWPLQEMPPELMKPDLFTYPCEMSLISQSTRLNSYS
# RXFP1 agonist – agonists of human relaxin receptor RXFP1. Q9HBX9. HEK293T-RXFP1 cAMP TR-FRET, 30 min; response scale: percent of porcine relaxin response, buffer zero. Potency, µM (top dose mostly 57.5 µM), inactives show at the highest dose activation, hits mostly activators. 370,000 tested, 0.3% active. AID 2676; also: potency is read from the fitted curve at half-maximal effect; % is scaled to controls: 0 for no effect and ±100 for the full control effect; nearly all actives have a fitted effect of over 60% in size
#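 HEK293T cells stably expressing RXFP1 were pretreated with the PDE4 inhibitor Ro 20174, exposed to compounds for 30 min at 37C, lysed, and cAMP was read by TR-FRET. Data normalized to buffer (basal) and 29 nM porcine relaxin (100%).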
# MmCpn inh – inhibitors of Methanococcus maripaludis chaperonin TRiC (MmCpn); purified Mm-Cpn ATPase, ADP Transcreener TR-FRET; Potency, µM (titrated, usually from 76.9 µM), for inactives: top-dose activity, negative = inhibition, hits mostly inhibitors; 330,000 tested, 0.031% active; also: potency is read from the fitted curve at half-maximal effect; % is scaled to controls: 0 for no effect and ±100 for the full control effect; nearly all actives have a fitted effect of over 80% in size
#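 Measured: ADP formation by purified Mm-CPN. Conditions: 25 nM protein, 10 uM ATP, Tris pH 7.4 with Mg2+, K+ and DTT, 37°C for 30 min. Detection: Transcreener HTRF after 30 min at room temperature.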
# An asterisk follows results filed as active; ? = inconclusive; . = no result shown; [ ] = another dose, or the depositor's remark. Unless noted, calls follow the shape of the dose curve; as a rule, active = well fitted curve in the direction sought with a large enough effect; inconclusive = small, poorly fitted or top-dose-only effect, or another doubt; inactive = no such curve, though single readings can be large; an effect the other way counts as inactive or inconclusive.
SMILES,CCT chaperon mod,gsp agonist,gsp antag,RXFP1 antag,RXFP1 agonist,MmCpn inh
CCc1ccc(OCC(=O)N(Cc2ccc(C)cc2)Cc2ccco2)cc1,.,.,.,-61.4*,0.0%,.
COc1ccc(NC(=O)CSc2nnnn2C2CCCC2)cc1,1.5,1.1%,0.7%,2.7,-0.8%,-7.4%
COC(=O)c1sc(N2C(=O)C(O)=C(C(=O)c3ccc(C)o3)C2c2ccco2)nc1C (stereo not given),-2.2,25.9%[15.4 µM],-10.9%,-6.4,-5.9%,-2.4%
COC(=O)[C@@H]1C[C@H]1[C@@H](NS(=O)(=O)c1ccccc1)c1ccccc1,0.0,-1.7%,-1.3%,.,2.2%,0.2%
COc1ccc(N(C)S(=O)(=O)c2cccc(C(=O)Nc3ccc(-n4cnnn4)cc3)c2)cc1,-0.2,18.4%,28.2µM*,-25.2,2.0%,-5.3%
Cc1ccc(-n2ncc3c(N4CCN(Cc5ccccc5)CC4)ncnc32)cc1Cl,.,.,.,-1.0,0.1%,.
CN(C)c1ccc(CNC(=O)c2cc3ccccn3n2)cc1,.,.,.,-7.1,-4.8%,.
Cc1nc(Nc2ccccc2O)c2oc3ccccc3c2n1,-0.4,-26.9%,-4.0%,-0.8,-2.5%,-4.4%
CCOc1ccccc1C(=O)Nc1ccc(C(=O)c2ccccc2)cc1,-1.0,-13.2%,25.1µM*,-1.8,4.1%,2.3%
CCn1c(C)nc2cc(C(=O)NNC(=O)c3ccc(C)cc3)ccc21,-2.7,6.9%,-8.4%,-0.7,0.2%,-0.6%
O=C(Nc1ccc(Oc2ccccc2)cc1)C1CCN(S(=O)(=O)c2ccccc2)CC1,.,.,.,-22.5,-0.5%,.
CN(C/C=C/c1ccccc1)Cc1cccc2ccccc12,-3.3,.,-12.7%,-69.2*,0.1%,-1.0%
O=C(COC(=O)c1n[nH]c(=O)c2ccccc12)c1ccc(Br)cc1,-1.3,-7.1%[15.4 µM],3.6%,-24.0,1.7%,1.9%
COc1cccc(C(=O)Nc2c(C(=O)NC(C)(C)C)oc3ccccc23)c1,.,.,.,-12.4,0.6%,.
O=C(Nc1ccccc1Cl)N1CCCN(c2nc(-c3ccccc3)ns2)CC1,1.4,-37.8%,?,-2.2,4.0%,-2.6%
O=C(Nc1ccccc1)c1cccc(S(=O)(=O)Nc2cccc(F)c2)c1,.,.,.,-4.4,-0.8%,.
O=C(N/N=C/c1ccc(O)c(O)c1O)/C(=C/c1ccc([N+](=O)[O-])cc1)NC(=O)c1ccccc1,2.8,7.6%[15.4 µM],-28.3%,-71.3*,-0.2%,1.5%
CCOc1ccc(NC(=O)CN2CCCC2c2cccs2)cc1S(=O)(=O)N1CCCC1 (stereo not given),-1.1,?,?,-6.4,0.3%,-0.1%
CCN1CCN(c2nc3c(C)cccn3c(=O)c2/C=C(\C#N)C(=O)NCCOC)CC1,-4.2,?,13.9%,6.0,25.1µM*,-0.6%
Cc1nc2ccc(NC(=O)c3ccc(N4C(=O)CCC4=O)cc3)cc2s1,2.4,3.5%[15.4 µM],3.1%,-4.0,6.9%,-3.0%
COc1ccc(C2=NC(C)(C)N(CC(=O)Nc3ccc(F)c(F)c3)C2=O)cc1,.,.,.,-4.7,0.4%,.
O=C(CNC(=O)N1CC(=O)Nc2ccccc21)NCc1ccccc1Cl,-1.6,-1.3%,3.6%,-60.9*,-1.2%,1.4%
Cc1ccccc1-c1n[nH]c(=S)o1,0.1,?,40.1%,8.8,15.8µM*,?
COC(=O)c1ccc(NC(=O)Nc2ccc(F)c(Cl)c2)cc1,-4.6,0.5%,35.5µM*,-20.4,2.7%,-1.2%
Cc1ccc(-c2nnc(N3CCC(C)CC3)c3ccccc23)cc1,-2.4,-60.6%,25.1µM*,-10.9,-0.3%,0.4%
SMILES,CCT chaperon mod,gsp agonist,gsp antag,RXFP1 antag,RXFP1 agonist,MmCpn inh
COc1cccc(Nc2nc3ccccc3nc2NS(=O)(=O)c2cccs2)c1,0.3,13.3%,14.1µM*,-2.4,5.1%,-4.9%
Cc1cccc(-n2c(-c3csc4ccccc34)n[nH]c2=S)c1,1.2,-7.6%,-7.6%,-117.3*,3.2%,-9.5%
NC(=O)CSc1nnc(-c2cc3ccccc3o2)n1Cc1ccccc1,-61.9*,?,-2.6%,-24.0,29.5%,7.2%
CCc1ccc(OCC(=O)Nc2ncn[nH]2)c(Br)c1,.,.,.,-13.0,0.4%,.
Cc1ccc2scc(N3CCN(c4ccccc4)CC3)c(=O)c2c1,.,.,.,-12.6,1.6%,.
O=C(Nc1ccc(C(F)(F)F)cc1)C1(c2ccccc2)CC1,-0.8,10.5%[15.4 µM],-8.4%,-63.2*,-1.8%,2.6%
NC(=O)C1CCN(C(=O)CN2C(=O)c3ccccc3S2(=O)=O)CC1,-41.5*,-2.6%,10.1%,15.5,3.4%,-1.2%
CC(C)(C)c1csc(NC(=O)c2ccc(Cl)s2)n1,-0.3,-18.2%,?,-100.7*,-1.3%,-5.1%
CCOC(=O)c1c(NC(=O)CSc2nnc(-c3ccco3)o2)sc(C(C)=O)c1C,-59.8*,34.6%,1.9%,0.0,8.3%,.
CC(NC(=O)CN(c1cccc(C(F)(F)F)c1)S(=O)(=O)c1ccc(Cl)c([N+](=O)[O-])c1)c1ccccc1 (stereo not given),-11.4,-11.1%[15.4 µM],?,-81.7*,-1.0%,2.2%
CCOc1ccc(C(c2c(O)cc(C)n(CCOC)c2=O)N2CCN(c3ccccc3F)CC2)cc1 (stereo not given),.,.,.,-3.0,9.9%,.
O=C(CSc1nc2nccnc2c(=O)n1CCc1c[nH]c2ccccc12)Nc1ccc(F)cc1,.,.,.,4.7,-2.0%,.
NC(=O)C1CCN(c2nc(-c3ccccc3[N+](=O)[O-])cs2)CC1,.,.,.,.,.,-1.7%
CCOc1ccc(NC(=O)c2ccc(N3CC4CC(C3)c3cccc(=O)n3C4)c(NC(=O)CCN3CCOCC3)c2)cc1 (stereo not given),-1.2,-5.0%,-5.2%,-15.8,-3.9%,1.7%
CC1=C(C(=O)OCc2ccc(C)cc2)C(c2ccccc2C(F)(F)F)CC(=O)N1 (stereo not given),.,.,.,.,-0.2%,.
CCc1ccc(NC(=O)CN(c2ccc(OC)cc2)S(=O)(=O)c2c(C)nn(C)c2C)cc1,-1.3,?,-18.7%,-113.2*,-1.4%,-1.4%
COc1ccc2[nH]c3c(=S)nc[nH]c3c2c1,0.4,38.6%[15.4 µM],15.8%,8.7,15.8µM*,-15.2%
Cc1nn(C)c(C)c1C1Nc2ccccc2C(=O)N1O (stereo not given),1.8,10.8%,4.1%,-7.1,0.5%,0.9%
